Results filed as inconclusive are left out. Calls of active or inactive are those of the source. Unless noted, the call rests on the fitted dose curve; in most records, active means well fitted curve in the direction sought with a large enough effect in the repeat runs; inconclusive means weak or mixed curves; inactive means no such curve, though single readings can be large; an effect the other way counts as inactive or inconclusive.
How the values were obtained:
[1] = qHTS assay for small molecule agonists of the p53 signaling pathway - cell viability (AID 651633; calls by dose curve; further: nearly all actives have a fitted effect of over 30% in size; further: potency means the concentration at half of the fitted maximal effect)
In short: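 p53RE-bla cells, seeded at 4,000 per well and rested 5 h at 37 C/5% CO2, received compounds in DMSO for 16 h at 37 C. CellTiter-Glo was then added, and luminescence was read after 30 min at room temperature to gauge cytotoxicity.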

[2] = qHTS assay for small molecules that induce genotoxicity in human embryonic kidney cells expressing luciferase-tagged ATAD5 - cell viability (AID 651634; calls by dose curve; further: nearly all actives have a fitted effect of over 25% in size)
In short: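 Fluorescence from CellTiter-Fluor, reporting protease activity within live cells, served as the viability read-out. HEK293T cells carrying luciferase-tagged ATAD5 had been treated with compound for 15.5 hr at 37C.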

[3] = qHTS assay for small molecule disruptors of the mitochondrial membrane potential - cell viability (AID 720634; calls by dose curve;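 further: human HepG2 liver cancer cells; series mostly up to about 83 µM; nearly all actives have a fitted effect of over 20% in size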)
In short: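 Cells: HepG2, 2,000/well, attached overnight. Compound 1 hr, 37 C/5% CO2. +m-MPI dye, +CellTiter-Glo 30 min RT. Readout: luminescence (ATP).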

[4] = qHTS assay to test for compound auto fluorescence at 590 nm (red) in HepG2 cells (AID 720674)
In short: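 Compound auto-fluorescence is scored relative to Rose Bengal sodium, measured at 540/590 nm in live HepG2 cultures after 1 hr compound contact (37 C, 5% CO2).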

[5] = qHTS assay to test for compound auto fluorescence at 535 nm (green) in HepG2 cells (AID 720675)
[6] = qHTS assay to test for compound auto fluorescence at 460 nm (blue) in HEK293 cells (AID 720678)
In short: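 Blue-channel (Ex/Em 405/460 nm) intensity measured in HEK293 cultures after overnight compound exposure at 37C; signal expressed relative to triamterene. Cells plated 2,000 per well in 10% dialyzed FBS medium and allowed 4-5 hr to attach.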

[7] = qHTS assay to test for compound auto fluorescence at 590 nm (red) in HEK293 cells (AID 720679)
In short: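 Red-channel autofluorescence (Ex/Em 540/590 nm; Rose Bengal sodium reference) was measured after overnight 37C, 5% CO2 exposure of attached HEK293 cells, 2,000 per well in medium with 10% dialyzed FBS.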

[8] = qHTS assay to test for compound auto fluorescence at 535 nm (green) in HEK293 cells (AID 720680)
[9] = qHTS assay to test for compound auto fluorescence at 460 nm (blue) in HEK293 cell free culture (AID 720681)
In short: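 Test compounds were pinned into cell-free culture medium (DMEM with 10% FBS) and fluorescence was read directly at Ex/Em 405/460 nm. Signals were expressed as fluorescence equivalents of triamterene, with DMSO vehicle as control.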

[10] = qHTS assay to test for compound auto fluorescence at 535 nm (green) in HEK293 cell free culture (AID 720682)
In short: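 Each library compound, or DMSO control, is added by pintool to medium alone, comprising DMEM and 10% FBS. Emission at 535 nm following 485 nm excitation is quantified against fluorescein.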

[11] = qHTS assay to test for compound auto fluorescence at 590 nm (red) in HEK293 cell free culture (AID 720683)
In short: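 Tox21 10K library compounds were pinned into cell-free DMEM with 10% FBS and fluorescence was read at excitation 540 nm. Activity is expressed as Rose Bengal sodium equivalency.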

[12] = qHTS assay to test for compound auto fluorescence at 590 nm (red) in HepG2 cell free culture (AID 720684)
In short: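 Measured in medium alone (MEM containing 10% FBS) following pintool addition of compound; emission at 590 nm with 540 nm excitation, referenced to Rose Bengal sodium.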

[13] = qHTS assay to test for compound auto fluorescence at 460 nm (blue) in HepG2 cell free culture (AID 720685)
In short: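 Compound (23 nL) or DMSO pinned into cell-free MEM with 10% FBS; blue fluorescence read at 405/460 nm excitation/emission, expressed as auto-fluorescence equivalency to triamterene.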

[14] = qHTS assay to test for compound auto fluorescence at 535 nm (green) in HepG2 cell free culture (AID 720686)
[15] = qHTS assay to test for compound auto fluorescence at 460 nm (blue) in HepG2 cells (AID 720687)
In short: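 Cells (2,000/well in MEM with 10% FBS) attached overnight at 37 C, then were exposed to compound or DMSO for 1 hr at 37 C, 5% CO2. Fluorescence read at Ex/Em 405/460 nm, expressed as triamterene-equivalent signal.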

[16] = qHTS assay for small molecule disruptors of the mitochondrial membrane potential (AID 720635); further: potency means the concentration at half of the fitted maximal effect
In short: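 HepG2 cells (2,000/well) attached overnight at 37C, then took compound for 1 hr at 37C, 5% CO2. Mito-MPS dye was added for 30 min; fluorescence was read at 490/535 nm (monomers) and 540/590 nm (aggregates).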

[17] = target: Glucocorticoid receptor (Homo sapiens) (UniProt P04150); assay: qHTS assay to identify small molecule antagonists of the glucocorticoid receptor (GR) signaling pathway (AID 720692; active means well fitted inhibition curve with a large enough effect in the signal ratio in the repeat runs, not every such curve was filed as active; the % refers to the signal ratio)
Chain of Glucocorticoid receptor (Homo sapiens) (P04150 whole entry, looked up): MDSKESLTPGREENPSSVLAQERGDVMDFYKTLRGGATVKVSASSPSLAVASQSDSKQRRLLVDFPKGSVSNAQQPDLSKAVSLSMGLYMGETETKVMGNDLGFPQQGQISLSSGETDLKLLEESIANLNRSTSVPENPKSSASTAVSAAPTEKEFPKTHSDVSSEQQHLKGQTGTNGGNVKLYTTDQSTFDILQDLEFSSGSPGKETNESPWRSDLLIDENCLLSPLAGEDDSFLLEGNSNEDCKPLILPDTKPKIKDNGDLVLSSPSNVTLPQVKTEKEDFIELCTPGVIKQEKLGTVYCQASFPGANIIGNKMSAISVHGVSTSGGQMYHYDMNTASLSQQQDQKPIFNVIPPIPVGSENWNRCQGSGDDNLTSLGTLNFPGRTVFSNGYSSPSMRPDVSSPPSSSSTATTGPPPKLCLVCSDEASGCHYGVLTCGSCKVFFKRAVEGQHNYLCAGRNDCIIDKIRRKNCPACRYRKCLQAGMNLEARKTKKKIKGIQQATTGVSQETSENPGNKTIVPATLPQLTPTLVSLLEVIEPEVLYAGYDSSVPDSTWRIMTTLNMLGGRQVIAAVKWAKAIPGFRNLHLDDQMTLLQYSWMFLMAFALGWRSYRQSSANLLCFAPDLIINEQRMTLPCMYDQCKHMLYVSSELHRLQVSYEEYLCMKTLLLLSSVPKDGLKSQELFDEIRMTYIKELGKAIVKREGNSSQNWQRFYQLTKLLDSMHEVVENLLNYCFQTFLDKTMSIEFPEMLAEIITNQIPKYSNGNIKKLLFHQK
In short: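 HeLa GR-bla cells; cmpd + dex 5 nM final, 18 h 37 C; LiveBLAzer B/G FRET substrate 2 h RT; fluorescence intensity read. Antagonist mode, qHTS.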

[18] = qHTS assay for small molecules that induce genotoxicity in human embryonic kidney cells expressing luciferase-tagged ATAD5 (AID 651632); further: nearly all actives have a fitted effect of over 15% in size
In short: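 ATAD5-luc HEK293T, 2,000 cells/well; cpd or DMSO pin-transferred; 16 hr, 37C/5% CO2; Amplite 30 min RT; luminescence.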

[19] = target: Glucocorticoid receptor (Homo sapiens) (UniProt P04150); assay: qHTS assay to identify small molecule agonists of the glucocorticoid receptor (GR) signaling pathway (AID 720691; active means well fitted activation curve with a large enough effect in the signal ratio in the repeat runs, not every such curve was filed as active; the % refers to the signal ratio)
In short: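 Fluorescence intensity from LiveBLAzer B/G FRET substrate (2 h, room temperature) reports beta-lactamase expression driven by the glucocorticoid response element in GR-bla HeLa cells after 18 h compound exposure at 37 C.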
On the % scale 0 is the no-effect control and ±100 the full control effect.

O=C(N[C@@H](c1ccccc1)[C@@H]1CCCCN1)c1cccc(C(F)(F)F)c1Cl
inactive: Potency [1] | Potency [2] | Potency [3] | outcome [4] | outcome [5] | Potency [6] | outcome [7] | outcome [8] | Potency [9] | outcome [10] | outcome [11] | outcome [12] | Potency [13] | outcome [14] | Potency [15]

CC(C)CCCCCOC(=O)CCCCC(=O)OCCCCCC(C)C
inactive: Potency [1] | Potency [2] | Potency [16] | outcome [4] | outcome [5] | Potency [6] | outcome [7] | outcome [8] | Potency [9] | outcome [10] | outcome [11] | outcome [12] | Potency [13] | outcome [14] | Potency [15] | Potency [17]

CCNC(=O)N1CCN(CCCC(c2ccc(F)cc2)c2ccc(F)cc2)CC1
inactive: Potency [1] | Potency [3] | outcome [4] | outcome [5] | Potency [6] | outcome [7] | outcome [8] | Potency [9] | outcome [10] | outcome [11] | outcome [12] | Potency [13] | outcome [14] | Potency [15]

Nc1nc(Cl)nc2c1ncn2[C@@H]1O[C@H](CO)[C@@H](O)[C@@H]1F
inactive: Potency [2] | Potency [3] | outcome [4] | outcome [5] | Potency [6] | outcome [7] | outcome [8] | Potency [9] | outcome [10] | outcome [11] | outcome [12] | Potency [13] | outcome [14]
active: Potency [1] 0.133 µM

Nc1ccc(Cl)cc1[N+](=O)[O-]
inactive: Potency [18] | outcome [4] | outcome [5] | Potency [6] | outcome [7] | outcome [8] | Potency [9] | outcome [10] | outcome [11] | Potency [13] | outcome [14]
active: Potency [16] 53.9 µM

C[C@@H]1C[C@H]2[C@@H]3CCC4=CC(=O)C=C[C@]4(C)[C@@]3(F)[C@@H](O)C[C@]2(C)[C@@]1(O)C(=O)CO
inactive: Potency [1] | Potency [2] | Potency [3] | outcome [4] | outcome [5] | Potency [6] | outcome [7] | outcome [8] | Potency [9] | outcome [10] | outcome [11] | outcome [12] | Potency [13] | outcome [14] | Potency [15]

Brc1cc(-c2ccc(Br)c(Br)c2Br)cc(Br)c1Br
inactive: Potency [1] | Potency [2] | Potency [3] | outcome [4] | outcome [5] | Potency [6] | outcome [7] | outcome [8] | Potency [9] | outcome [10] | outcome [11] | outcome [12] | Potency [13] | outcome [14] | Potency [19]

CC(C)c1nnc2ccc(-c3ocnc3-c3cc(F)ccc3F)cn12
inactive: Potency [1] | outcome [5] | Potency [6] | outcome [7] | outcome [8] | Potency [9] | outcome [10] | outcome [11] | outcome [12] | Potency [13] | outcome [14] | Potency [15] | Potency [19] | Potency [17]

CC1=CC(=O)CC(C)(C)C1(O)/C=C/C(C)=C\C(=O)O (stereo unspecified)
inactive: Potency [1] | Potency [2] | Potency [3] | Potency [16] | outcome [4] | outcome [5] | Potency [6] | outcome [7] | outcome [8] | Potency [9] | outcome [10] | outcome [11] | outcome [12] | Potency [13] | outcome [14] | Potency [19]

CC(=O)OCC(=O)[C@@]12OC(C)(C)O[C@@H]1C[C@H]1[C@@H]3C[C@H](F)C4=CC(=O)C=C[C@]4(C)[C@@]3(F)[C@@H](O)C[C@@]12C
inactive: Potency [1] | Potency [2] | Potency [16] | fluorescence, relative to Rose Bengal [4] 0.821% [at 18.6 µM] | fluorescence, % of fluorescein control [5] -0.0438% [at 18.6 µM] | fluorescence, % of triamterene [6] -0.188% [at 18.6 µM] | fluorescence, % of fluorescent control [7] 0.156% [at 18.6 µM] | fluorescence, % of fluorescein [8] -0.0611% [at 18.6 µM] | fluorescence, % of fluorescent control [9] -0.0905% [at 18.6 µM] | activity change [10] -0.0593% [at 18.6 µM] | fluorescence, % of fluorescent control [11] 0.389% [at 18.6 µM] | fluorescence, % of Rose Bengal [12] -0.181% [at 18.6 µM] | fluorescence, % of fluorescent control [13] -0.0666% [at 18.6 µM] | fluorescence, % of fluorescein control [14] -0.0467% [at 18.6 µM] | fluorescence, % of fluorescent control [15] 0.231% [at 18.6 µM]
